# Assay results taken from PubChem BioAssay.
# Molecular target: E3 ubiquitin-protein ligase XIAP (Homo sapiens) (UniProt P98170)
# Assay: small molecules binding XIAP protein – biophysical, small-molecule microarray, fluorescence 635 nm, primary screen (AID 1181);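 note: score merges 667 nm emission and signal to noise over triplicate slides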
# Conditions: higher = more signal
# Sequence of E3 ubiquitin-protein ligase XIAP (Homo sapiens) (P98170 whole entry, looked up): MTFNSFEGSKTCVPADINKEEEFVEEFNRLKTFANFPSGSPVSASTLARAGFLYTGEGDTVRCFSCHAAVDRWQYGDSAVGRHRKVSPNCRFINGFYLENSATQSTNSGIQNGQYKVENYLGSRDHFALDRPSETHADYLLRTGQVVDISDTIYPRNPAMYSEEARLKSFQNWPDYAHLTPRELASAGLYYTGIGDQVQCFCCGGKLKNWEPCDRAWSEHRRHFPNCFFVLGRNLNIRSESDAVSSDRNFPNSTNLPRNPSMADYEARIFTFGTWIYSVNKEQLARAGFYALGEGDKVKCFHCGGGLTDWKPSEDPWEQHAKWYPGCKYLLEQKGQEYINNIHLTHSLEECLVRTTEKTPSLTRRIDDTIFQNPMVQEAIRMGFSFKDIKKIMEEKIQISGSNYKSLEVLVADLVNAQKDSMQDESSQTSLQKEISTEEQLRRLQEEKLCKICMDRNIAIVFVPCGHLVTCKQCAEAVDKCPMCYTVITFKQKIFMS
row,Structure (SMILES),composite z-score
1,Cc1cc(C)c(C(O)C2C=CC3C(=O)N(c4ccccc4)C(=O)C3N2Nc2ccccc2)c(C)c1 (stereo not given),0.0542
2,O=C1O[C@H](c2ccccc2)[C@H](c2ccccc2)N2[C@H]1[C@@H](C(=O)N1CCN(c3ncccn3)CC1)[C@]1(C(=O)Nc3ccc(C#CCCO)cc31)[C@H]2c1ccc(OCCO)cc1,0.256
3,O=C1CSC(c2cccc([N+](=O)[O-])c2)N1c1ccccc1 (stereo not given),-0.0056
4,COC(=O)C(CC#Cc1ccc2c(c1)[C@]1(C(=O)N2)[C@H](c2ccc(O)cc2)N2[C@H](c3ccccc3)[C@H](c3ccccc3)OC(=O)[C@H]2[C@@H]1C(=O)O)C(=O)OC,-0.374
5,COCCCNC(=O)[C@@]1(Cc2ccccc2I)c2ccccc2C(=O)N(Cc2ccccc2Cl)[C@H]1c1ccc(CO)cc1,0.186
6,COC(=O)[C@]1(Cc2ccccc2CN=[N+]=[N-])N=C(c2ccc(OCCCO)cc2)O[C@@H]1c1ccccc1,-0.184
7,CN(C)CCCCCCNC(=O)[C@@H]1C[C@@H]2C(=O)NCC(=O)N2[C@@H]1c1ccc(O)cc1,0.249
8,COC(=O)c1ccc(OC)c(/C=C\CC(CCc2ccccc2)OC(=O)c2ccncc2)c1 (stereo not given),2.62
9,CCOC(=O)C[C@H]1[C@H](OC(=O)Cc2ccc3c(c2)OCO3)[C@@H](NC(=O)c2ccccc2)c2cc(OCCCO)ccc2N1C(=O)c1ccc2ccccc2n1,-0.138
10,CCCNC(=O)[C@@]1(Sc2ccc(C)cc2)CC(=O)N(Cc2ccccc2)[C@@H]1c1ccc(CO)cc1I,0.0471
11,CC1(C)[C@@H]2CC(C(O)C3C=CC4C(=O)N(c5ccccc5)C(=O)C4N3Nc3ccccc3F)=C[C@@H]1C2 (stereo not given in full),0.18
12,COc1ccc(C#Cc2ccc3c(c2)[C@]2(C(=O)N3)[C@H](C(N)=O)[C@H]3C(=O)O[C@H](c4ccccc4)[C@H](c4ccccc4)N3[C@@H]2c2ccc(O)cc2)cc1,0.0031
13,COc1ccc([Si](C)(C)[C@@H]2[C@@H](CCO)O[C@]3(C(=O)N(Cc4ccc(N5C(=O)c6ccccc6Oc6ccccc65)cc4)c4ccccc43)[C@H]2C)cc1,-0.203
14,NC(=O)NCC#Cc1ccc2c(c1)[C@]1(C(=O)N2)[C@H](c2ccc(O)cc2)N2[C@H](c3ccccc3)[C@H](c3ccccc3)OC(=O)[C@H]2[C@@H]1C(=O)NC[C@H](O)c1ccccc1,0.045
15,CO[C@H]1O[C@H](CO)[C@@H](OC(=O)c2ccc(Br)cc2)[C@@H]2OC(=O)[C@H](Cc3cccc(Br)c3)C/C=C/C[C@@H](Cc3cccc(Br)c3)C(=O)O[C@@H]12,-0.0663
16,CO[C@H]1O[C@H](CO)[C@@H](OC(=O)Nc2cccc(F)c2)[C@H](OC(=O)Nc2ccc3c(c2)OCO3)[C@H]1OC(=O)Nc1ccc2c(c1)OCO2,0.652
17,CC(C)C[C@H]1NC(=O)[C@H](C)NC(=O)[C@@]23C(=O)N[C@@H](Cc4ccccc4)C2[C@H](C)[C@@]2(C)O[C@H]2C3/C=C/C/C=C\CNC1=O (stereo not given in full),0.0822
18,Cc1ccc(C(C)CC(O)C2C=CC3C(=O)N(Cc4ccccc4)C(=O)C3N2n2cnnc2)o1 (stereo not given),0.263

row,Structure (SMILES),composite z-score
1,COCCCNC(=O)[C@@]1(Cc2ccccc2)COC(c2ccc(OCCCO)cc2)=N1,-0.098
2,O=C1c2ccccc2[C@](Cc2ccccc2I)(C(=O)NC2CC2)[C@H](c2ccc(CO)cc2)N1Cc1ccccc1Cl,0.0432
3,CCOC(=O)C[C@H]1[C@H](OC(=O)Cc2ccc3c(c2)OCO3)[C@@H](NC(=O)c2ccccc2)c2cc(OCCCO)ccc2N1C(=O)c1ccccc1,-0.309
4,CCOC(=O)C1=CC[C@@H](c2ccc(N(CC)CC)cc2)N(S(=O)(=O)c2ccc(C)cc2)[C@H]1c1ccc([N+](=O)[O-])cc1,-0.0143
5,COC(=O)C(CC#Cc1ccc2c(c1)[C@]1(C(=O)N2)[C@H](C(=O)N2CCc3cc(OC)c(OC)cc3C2)[C@H]2C(=O)O[C@H](c3ccccc3)[C@H](c3ccccc3)N2[C@@H]1c1ccc(OCCO)cc1)C(=O)OC,0.23
6,CC(C)N1C(=O)c2ccccc2[C@](C)(C(=O)O)[C@@H]1c1ccc(CO)cc1,0.0767
7,C=CCC(OC(C)=O)[C@@H]1[C@@H](N(Cc2ccc(-c3ccccc3)cc2)C(=O)c2cccc3ccccc23)c2cc(OCCCO)ccc2N1C(=O)c1ccc2ccccc2n1 (stereo not given in full),-0.0282
8,[N-]=[N+]=Nc1ccccc1[C@H]1OC(c2ccc(OCCCO)cc2)=N[C@@]1(Cc1ccccc1)C(=O)NCc1ccccc1,0.0917
9,COCCCNC(=O)[C@]1(CCS(=O)(=O)c2ccccc2)N=C(c2ccc(OCCCO)cc2)O[C@@H]1c1ccccc1,0.209
10,NC(=O)NCC#Cc1ccc2c(c1)[C@]1(C(=O)N2)[C@H](c2ccc(OCCO)cc2)N2[C@H](c3ccccc3)[C@H](c3ccccc3)OC(=O)[C@H]2[C@@H]1C(=O)N1CCCCCCC1,0.531
11,O=C1C[C@@](C(=O)O)(c2ccc([N+](=O)[O-])cc2)[C@@H](c2ccc(CO)cc2)N1CC12CC3CC(CC(C3)C1)C2,-0.234
12,O=C1C[C@@](C(=O)NCc2ccccc2)(c2ccc([N+](=O)[O-])cc2)[C@@H](c2ccc(CO)cc2I)N1C1CCCCC1,-0.115
13,COc1cccc(C[C@H]2C[C@@H](CO[Si](C(C)C)(C(C)C)C(C)C)N3C(=O)[C@]4(C(C)=O)O[C@]23[C@H]2C(=O)N(C)C(=O)[C@H]24)c1,0.0264
14,COCC(=C=CC[C@@H](O)c1ccccc1OCCO)C[C@@H](O)COCc1ccccc1,0.145
15,COC(=O)C(CC#Cc1ccc2c(c1)[C@]1(C(=O)N2)[C@H](C(=O)N2CCc3cc(OC)c(OC)cc3C2)[C@H]2C(=O)O[C@H](c3ccccc3)[C@H](c3ccccc3)N2[C@@H]1c1ccc(O)cc1)C(=O)OC,-0.167
16,CN1C(=O)C2C=CC(C(O)COCc3ccccc3)N(Nc3ccccc3)C2C1=O (stereo not given),0.267
17,Cc1ccccc1C(O)C1C=CC2C(=O)N(Cc3ccccc3)C(=O)C2N1n1cnnc1 (stereo not given),-0.184
